From PubChem
EPAC2 agonist = activates human EPAC2 exchange factor. AID 720711. 360,000 tested, 0.079% active. Potency, µM (titrated, usually from 154 µM), for inactives: at the top dose activation, most hits filed as activators. EPAC2 activation, biochemical qHTS; response scale: 100% = 6.5 mM cAMP response. Q8WZA2; further: nearly all actives have a fitted effect of over 50% in size
Target sequence (Q8WZA2 whole entry, looked up): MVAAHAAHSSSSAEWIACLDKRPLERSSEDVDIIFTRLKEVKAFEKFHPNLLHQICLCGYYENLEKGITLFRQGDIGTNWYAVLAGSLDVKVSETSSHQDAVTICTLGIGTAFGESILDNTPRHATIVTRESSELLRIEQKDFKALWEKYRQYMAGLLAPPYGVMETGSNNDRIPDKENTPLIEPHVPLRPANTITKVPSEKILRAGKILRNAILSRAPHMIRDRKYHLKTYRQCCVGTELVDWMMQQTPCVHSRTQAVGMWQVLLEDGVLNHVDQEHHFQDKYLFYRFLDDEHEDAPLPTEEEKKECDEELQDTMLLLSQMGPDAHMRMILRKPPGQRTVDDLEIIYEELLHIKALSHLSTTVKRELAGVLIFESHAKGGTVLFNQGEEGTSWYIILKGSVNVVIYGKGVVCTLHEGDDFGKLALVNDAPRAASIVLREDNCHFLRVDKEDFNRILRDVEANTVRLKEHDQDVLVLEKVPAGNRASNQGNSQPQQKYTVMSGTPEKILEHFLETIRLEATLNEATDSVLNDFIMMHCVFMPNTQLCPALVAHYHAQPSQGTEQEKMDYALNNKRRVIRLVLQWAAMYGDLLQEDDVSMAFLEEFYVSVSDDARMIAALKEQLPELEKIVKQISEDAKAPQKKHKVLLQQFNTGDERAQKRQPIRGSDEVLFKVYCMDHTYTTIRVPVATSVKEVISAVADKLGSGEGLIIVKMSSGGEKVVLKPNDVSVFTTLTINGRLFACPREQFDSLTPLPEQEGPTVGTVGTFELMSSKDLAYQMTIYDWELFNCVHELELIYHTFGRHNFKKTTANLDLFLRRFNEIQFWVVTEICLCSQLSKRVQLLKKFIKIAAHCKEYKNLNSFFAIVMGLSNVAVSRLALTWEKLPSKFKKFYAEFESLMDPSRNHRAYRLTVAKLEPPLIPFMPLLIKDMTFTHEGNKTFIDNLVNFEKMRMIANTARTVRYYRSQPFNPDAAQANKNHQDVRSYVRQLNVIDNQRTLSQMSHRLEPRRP
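EPAC2 (100 nM) mixed with Rap1B loaded with BODIPY-GDP (250 nM) plus 50 uM unlabeled GDP; compounds pinned in, 5 min RT, then read every 5 min for 30 min (ex 480, em 540 nm). Normalized to cAMP control.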
EPAC1 agonist = activates human EPAC1 exchange factor; EPAC1 agonist qHTS, biochemical assay; response scale: 100% = response to 6.5 mM cAMP; 360,000 tested, 0.073% active; O95398; AID 720707; Potency, µM (highest dose often 154 µM), without a hit: at the top dose activation, hits mostly activators; further: nearly all actives have a fitted effect of over 60% in size
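Nucleotide exchange assay: 100 nM EPAC1 with 250 nM Rap1B loaded with BODIPY-GDP and 50 uM GDP, room temperature. Fluorescence (480/540 nm) read every 5 min for 30 min; signal change normalized to 6.5 mM cAMP as full agonist.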
EPAC1 antagonist = EPAC1 (human) antagonism. O95398. EPAC1 GEF assay, Rap1b-BODIPY-GDP exchange fluorescence. Potency, µM (titrated, usually from 115 µM), inactives show top-dose activity change, negative = inhibition, actives largely listed as inhibitors. 360,000 tested, 0.14% active. AID 720709;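 further: plate controls were vehicle for no effect and positive control for full effect; nearly all actives have a fitted effect of over 50% in size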
EPAC2 antagonist = antagonists of human EPAC2; 360,000 tested, 0.18% active; Potency, µM (doses to about 114 µM), inactives show at the top dose activity, negative = inhibition, most hits filed as inhibitors; EPAC2 GEF exchange of Rap1B-BODIPY-GDP, fluorescence; further: on the % scale 0 is the no-effect control and ±100 the full control effect; nearly all actives have a fitted effect of over 45% in size
The depositor's hits bear a star; ? = inconclusive; [ ] = dose if it differs, or a comment. Most compounds without a hit are left out; they make up all but 0.39% or so of the library. The call rests on the fitted dose curve; in most records, active means well fitted curve in the direction sought with a large enough effect; inconclusive means small, poorly fitted or top-dose-only effect, or another doubt; inactive means no such curve, though single readings can be large; an effect the other way counts as inactive or inconclusive. Potency means the concentration at half of the fitted maximal effect.

SMILES	EPAC2 agonist	EPAC1 agonist	EPAC1 antagonist	EPAC2 antagonist
COc1cccc(OC)c1OC(=O)c1ccccc1	5.8%	4.8%	2.0%	?
O=C(NCc1ccc(Cl)c(Cl)c1)c1cc(C2CCCCN2C(=O)c2ccccn2)on1 (centres undefined)	17.2%	4.6%	?	5.4%
COc1cc(F)ccc1-c1csc(C(O)(c2ccccc2)C(F)(F)F)n1 (centres undefined)	11.0%	-13.5%	-22.8%	-3.2%
Nc1ncnc2c1nc(Sc1ccc(Cl)cc1)n2[C@@H]1O[C@@H]2COP(=O)(O)O[C@H]2[C@H]1O	?	?	?	2.82µM*
CCN(CC1COc2ccccc2O1)C(=O)CN1C(=O)NC(C)(c2ccc(C)cc2)C1=O (centres undefined)	3.0%	56.2µM*	-16.2%	8.6%
O=C(/C=C/c1ccc(-c2ccccc2[N+](=O)[O-])o1)c1ccco1	12.3%	3.8%	50.1µM*	0.4%
CCc1noc(C)c1C(=O)Nc1nc2c(C)cc(C)cc2s1	24.1%	89.1µM*	-24.6%	-14.4%
O=C(O)c1ccc(COc2ccc(CO)cc2Cl)cc1	6.5%	2.6%	20.9%	0.5%
CC(=O)Nc1cccc2c1C(=O)N(c1cccc(C)c1)C2=O	8.4%	12.3%	-22.7%	0.0%
COc1ccc(NC(=O)c2cc(C3CCCCN3C(=O)c3ccccc3)on2)c(C)c1 (centres undefined)	7.3%	0.4%	-17.1%	8.1%
Cc1cccc(N2C(=O)c3cccc4c(N)ccc(c34)C2=O)c1	100µM*	89.1µM*	292.2%	276.4%
O=C(Nc1cccc2c1CCCC2)c1cc(C2CCCCN2S(=O)(=O)c2cccs2)on1 (centres undefined)	12.5%	18.6%	-20.2%	-12.6%
CCCCC[C@H](C)N1C[C@@H](COCc2ccccc2)Oc2cc(N3CCC[C@@H]3COC)ccc2S1(=O)=O	4.0%	3.9%	0.5%	6.9%
O=C(O)c1ccc2c3c(cccc13)C(=O)N(c1ccccc1)C2=O	6.5%	11.9%	-2.4%	6.0%
Cc1cccnc1C(NC(=O)C1CCN(Cc2ccc(Oc3ccccc3)cc2)CC1)c1ccc(F)cc1 (centres undefined)	6.7%	-3.3%	-5.8%	9.1%
O=C(O)CN1C(=O)/C(=C\c2cc(Br)ccc2OCc2ccccc2Cl)SC1=S	10.3%	4.8%	39.8µM*	-9.5%
COC(=O)c1cc(C)nc2c1C(=O)C(=O)C=C2N1CCOCC1	?	-9.2%	3.55µM*	?
CCn1cc(/C=C/c2cc[n+](C)cc2)c2ccccc21	?	-7.4%	5.6%	44.9%
Cc1ccc(Oc2ccc(S(=O)(=O)Nc3ccc(C(=O)O)cc3)cc2)cc1	-1.1%	-18.9%	10.2%	-13.6%
CCCCC(CC)C(=O)Nc1ccc(Nc2ccccc2)cc1 (centres undefined)	-12.9%	63.1µM*	39.8%	-18.7%
COc1ccc(N=Nc2nc3ccc(Br)cc3n2C)cc1	24.3%	112µM*	163.4%	14.4%
COc1cccc(C(C(=O)NC2CCCC2)N2CCN(c3ncccc3C#N)CC2)c1OC (centres undefined)	8.1%	4.4%	11.7%	2.1%
O=C(Nc1ccccc1N1CCOCC1)c1cccc2c(Br)cccc12	-2.0%	-4.7%	-10.1%	14.1µM*
CC1=C(C(=O)N(C(C)C)C(C)C)CC(CC(=O)NCC2CCCCC2)C(=O)N1Cc1ccc(C(C)(C)C)cc1 (centres undefined)	-13.1%	-27.5%	-17.8%	-19.5%[57.1 µM]
CCC1=NN2C(=N)/C(=C\c3ccc(SCc4ccco4)o3)C(=O)N=C2S1	-2.2%	3.5%	?	-2.6%
SMILES	EPAC2 agonist	EPAC1 agonist	EPAC1 antagonist	EPAC2 antagonist
COC(=O)CC1(c2ccc(OC)cc2)C(=O)c2ccccc2C1=O	4.3%	5.7%	6.4%	44.7µM*
CCC[C@H]1CC(=O)C=C(c2ccsc2)ON1C(=O)OC(C)(C)C	9.1%	-18.7%	-9.6%	17.8µM*
C=CCn1cc(/C=C/c2cc[n+](C)cc2)c2ccccc21	100µM*	?	42.8%	123.8%
O=C(c1cccc(-n2cccc2)c1)N1CCN(S(=O)(=O)c2ccccc2)CC1	6.9%	12.5%	79.4µM*	-4.9%
CCCC[C@@H]1C[C@H]1[C@@H](NC(=O)c1ccco1)c1ccc(Cl)cc1	2.5%	-20.4%	-18.5%	8.91µM*
NS(=O)(=O)c1ccc(CCNc2nn3c(-c4cccc(OC(F)(F)F)c4)cnc3s2)cc1	-2.4%	-12.1%	-8.9%	4.9%
CCCCCCc1nc2nc(Cl)c(Cl)nc2[nH]1	3.8%	-0.8%	-19.3%	2.8%
